Inconclusive results are not listed. Active and inactive are the calls of the source. The call rests on the fitted dose curve; in most records, active means well fitted inhibition curve with a large enough effect; inconclusive means small, poorly fitted or top-dose-only effect; inactive means flat fitted curve, though single readings scatter. Where a SMILES comes first, the peptide text is derived from it. Bridges are numbered along the chain shown (N, C = ends). [ ]: non-standard residue; d: D form. hArg = N=C(N)NCCCC[C@H](N)C(=O)O; Mpa = O=C(O)CCS
Legend:
Test in all cases: qHTS profiling for inhibitors of Plasmodium falciparum proliferation (AID 504749); further: nearly all actives have a fitted effect of over 60% in size
Conditions in all cases: P. falciparum in erythrocytes, SYBR Green DNA, 72 h; series mostly up to 28.7 µM
[1] = test system: CP262
Method in brief: (§1)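 P. falciparum-infected erythrocytes (0.3% parasitemia, 2.5% hematocrit) incubated with compound 72 h at 37 C, 5% CO2. Parasite DNA detected by SYBR Green after lysis, overnight at room temperature; normalised to 0.29 uM artemisinin and DMSO.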

[2] = test system: CP265
Method in brief: as §1

[3] = test system: CP268
Method in brief: as §1

[4] = test system: CP269
Method in brief: as §1

[5] = test system: CP286
Method in brief: as §1

[6] = test system: CP291
Method in brief: as §1

[7] = test system: CP297
Method in brief: as §1

[8] = test system: CP305
Method in brief: as §1

[9] = test system: CP315
Method in brief: as §1

[10] = test system: CP266
Method in brief: as §1

Measured: Potency
Potency means the concentration at half of the fitted maximal effect.

C[C@@H]1O[C@@H](OC[C@H]2O[C@@H](Oc3c(-c4ccc(O)c(O)c4)oc4cc(O)cc(O)c4c3=O)[C@H](O)[C@@H](O)[C@@H]2O)[C@H](O)[C@H](O)[C@H]1O
inactive: [1] | [2] | [3] | [4] | [5] | [6] | [7] | [8] | [9]

CCCCCCCCCCCCCCCCN
inactive: [1] | [2] | [3] | [4] | [5] | [6] | [7] | [8] | [9]

O=C1C(c2[nH]c3ccccc3c2O)=Nc2ccccc21
inactive: [1] | [2] | [10] | [4] | [5] | [8] | [9]

CCN1CC(CCN2CCOCC2)C(c2ccccc2)(c2ccccc2)C1=O (stereo unspecified)
inactive: [1] | [10] | [3] | [4] | [5] | [6] | [8] | [9]

CC[N+](CC)(CC(=O)Nc1c(C)cccc1C)Cc1ccccc1
inactive: [2] | [10] | [3] | [4] | [5] | [6] | [7] | [8] | [9]

NC(=O)c1ccc([N+](=O)[O-])cc1Cl
inactive: [1] | [10] | [3] | [4] | [5] | [6] | [7] | [8] | [9]

Cc1c(C)c2c(c(C)c1OC(=O)c1cccnc1)CC[C@@](C)(CCC[C@H](C)CCC[C@H](C)CCCC(C)C)O2
inactive: [1] | [2] | [3] | [4] | [5] | [6] | [7] | [8] | [9]

O=C(O)CCCc1ccccc1
inactive: [1] | [2] | [3] | [4] | [5] | [6] | [7] | [8] | [9]

CC(CN(C)C)C(C)(O)Cc1ccc(Cl)cc1 (stereo unspecified)
inactive: [1] | [10] | [4] | [9]

Nc1c2c(nc3c1CCC3)CCCC2
active: [5] 11.2 µM | [8] 15.1 µM

Cc1cc(O)cc(C)c1Cl
active: [2] 11.2 µM
inactive: [1] | [10] | [3] | [5] | [6] | [7] | [9]

NC(=O)[C@@H]1CSSCCC(=O)N[C@@H](CCCCN=C(N)N)C(=O)NCC(=O)N[C@@H](CC(=O)O)C(=O)N[C@@H](Cc2c[nH]c3ccccc23)C(=O)N2CCC[C@H]2C(=O)N1 ([Mpa][hArg]GDWPC-NH2; disulfide 1-7)
inactive: [1] | [2] | [3] | [4] | [5] | [6] | [7] | [8] | [9]

COC(=O)c1ccc(O)cc1
inactive: [1] | [2] | [3] | [4] | [5] | [6] | [7] | [8]

O=C1c2ccccc2C(=O)C1c1ccc(Br)cc1
inactive: [1] | [10] | [3] | [6] | [7] | [8]

C[C@H]1COc2c(C3(N)CC3)c(F)cc3c(=O)c(C(=O)O)cn1c23
inactive: [1] | [2] | [10] | [4] | [5] | [8] | [9]

CN/C(=C\[N+](=O)[O-])NCCSCc1csc(CN(C)C)n1
inactive: [1] | [2] | [3] | [4] | [5] | [6] | [7] | [8] | [9]

Nc1ncnc(Nc2ccccc2)n1
inactive: [2] | [10] | [3] | [4] | [5] | [6] | [7] | [8] | [9]

Cc1[nH]c(C)c(Cl)c(=O)c1Cl
inactive: [2] | [10] | [3] | [4] | [6] | [7] | [8] | [9]

CCOc1ccc(C(=O)OCCN(CC)CC)cc1
inactive: [2] | [10] | [3] | [4] | [5] | [6] | [7] | [8] | [9]

Cc1ccsc1C(=CCCN1CCC[C@@H](C(=O)O)C1)c1sccc1C
inactive: [1] | [2] | [3] | [4] | [5] | [6] | [7] | [9]

CC(=O)N(CC(O)CO)c1c(I)c(C(=O)NCC(O)CO)c(I)c(C(=O)NCC(O)CO)c1I (stereo unspecified)
inactive: [1] | [10] | [3] | [4] | [5] | [6] | [7] | [8] | [9]

NCc1ccc(S(N)(=O)=O)cc1
inactive: [1] | [10] | [3] | [4] | [5] | [6] | [7] | [8] | [9]

Cc1cc(-n2nc3ccc(Cl)cc3n2)c(O)c(C(C)(C)C)c1
inactive: [1] | [10] | [3] | [4] | [5] | [6] | [7] | [8] | [9]

Cc1cc(OI)c(C(C)C)cc1-c1cc(C(C)C)c(OI)cc1C
inactive: [1] | [10] | [5] | [8] | [9]

NS(=O)(=O)c1ccc(C(=O)O)cc1
inactive: [2] | [10] | [3] | [4] | [5] | [6] | [7] | [8] | [9]

Cc1cc(C)c(NC(=O)CN(CC(=O)O)CC(=O)O)c(C)c1Br
inactive: [1] | [10] | [3] | [4] | [5] | [6] | [7] | [8] | [9]

Reference: PubChem BioAssay (NCATS)
